Data on 2 compounds can be found in PubChem BioAssay (NCATS).

Test [1] is described as follows: AP1 Signaling Pathway (AID 357; active = well fitted curve in either direction with a large enough effect, not every such curve was filed as active; note: % is set by controls: 0 for no effect and ±100 for the full control effect). As to conditions: ME-180 AP-1-bla reporter, EGF-induced, beta-lactamase ratio, 5 h; at 7.69 µM (top of the series) unless noted. A digest of the protocol: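 AP-1-bla ME-180 cells with beta-lactamase reporter under AP-1 response element, stimulated with EC50 EGF; compounds titrated, 5 hours at 37 degrees Celsius. CCF4 read at 460/530 nm ratio; positive and negative modulators judged by AC50.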

Test [2] deals with Cytochrome P450 1A2 (Homo sapiens) (UniProt P05177). As to the kind of experiment: p450-cyp1a2 (AID 410; calls by dose curve; note: potency is the fitted concentration of half-maximal effect). The gist of the method: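 20nM CYP1A2 with 100uM Luciferin-ME (at Km) in 100mM KPO4; compound preincubated 10 min, NADPH regeneration added, 60 min at room temperature. Luciferin quantified by luminescence after detection reagent; normalized to 57 uM furafylline.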
Test [3] in a line: NFAT Signaling Pathway (AID 444; active = well fitted curve in either direction with a large enough effect, not every such curve was filed as active;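 note: carbachol stimulus at about its EC50 of 1 µM final; % is set by controls: 0 for no effect and ±100 for the full control effect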). Particulars: Jurkat NFAT-bla M1, carbachol, beta-lactamase ratio, 5 h; at 7.69 µM (top of the series) unless noted. The gist of the method:
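Jurkat cells with NFAT-driven β-lactamase reporter and co-expressed M1 receptor, stimulated with carbachol (final 1 uM, ~EC50), compound titration, 5 h at 37 °C. CCF4 loaded 1 h at RT; 460/530 nm ratio gave %activity and AC50.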

A short description of test [4]: Stat Signaling Pathway (AID 446; active = well fitted curve in either direction with a large enough effect, not every such curve was filed as active;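 note: ME-180 cervical cancer cells given 40 pM IL-6 alongside compound; SIE-controlled beta-lactamase reporter measured as 460/530 nm FRET emission ratio; % is set by controls: 0 for no effect and ±100 for the full control effect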). As to conditions: ME-180 (cervical carcinoma) SIE beta-lactamase reporter, IL-6 stimulated, 5 h; at 7.69 µM (top of the series) unless noted. The gist of the method:
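IL-6/STAT signaling read in ME-180 cells via an SIE beta-lactamase reporter. Stimulus was 40 pM IL-6 (its AC50) for 5 hrs, so both activation and inhibition register.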

Test [5] has as its target Glucocorticoid receptor (Homo sapiens) (UniProt P04150). As to the kind of experiment: GR-GFP Redistribution (AID 450;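 active = compounds whose dose series gives a full or clear partial fitted curve of increased nuclear translocation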; note: potency is the fitted concentration of half-maximal effect). Particulars: U2OS GR-GFP nuclear translocation, laser cytometry, 2 h.
Test [6] shares this target. As to the kind of experiment: GR-EFC Redistribution (AID 451; calls by dose curve; note: potency is the fitted concentration of half-maximal effect). Particulars: CHO-K1 GR-EFC translocation, beta-gal luminescence, 2 h. The gist of the method:
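CHO-K1 cells expressing nuclear EA and GR-ED fragments of b-gal; compounds titrated up to 46 uM final, 2 h at 37 C. GR nuclear translocation read as complemented b-gal luminescence after 1 h RT detection.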

Test [7] has as its target Mitogen-activated protein kinase 10 (Mus musculus) (UniProt Q61831). Briefly: JNK3 AlphaScreen Assay (AID 530; active = well fitted curve in either direction with a large enough effect, not every such curve was filed as active;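 note: kinase came from lysate of stimulated human HepG2 cells; signal reports phosphorylation of biotinylated GST-cJun 1-79 at Ser73 with 10 µM ATP; % is set by controls: 0 for no effect and ±100 for the full control effect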). The gist of the method:
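Pre-activated (IL-1β/TNFα) JNK3 in HepG2 lysates phosphorylates biotin-GST-cJun(1-79), 10 uM ATP; anti-phospho-cJun(Ser73) AlphaScreen read at room temperature, pH 7.6 Tris buffer. Compounds pre-incubated 15 min as titrations.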
On the technique in general: Bead proximity is the source of the signal in Alpha formats.

The target in test [8] is 3',5'-cyclic-AMP phosphodiesterase 4B (Homo sapiens) (UniProt Q07343). As to the kind of experiment: qHTS Assay for Inhibitors of PDE-IV (AID 607; active = well fitted activation curve with a large enough effect in the main read-out, with a control signal flat, not every such curve was filed as active; note: % of control where 0% means no effect). The gist of the method: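 Live HEK293 cells with a modified cyclic nucleotide-gated (CNG) channel report intracellular cAMP via membrane-potential dye fluorescence (ex 535/em 590 nm). Endogenous PDE-IV was targeted. Compounds were tested at up to 22.9 uM final; RO 20-1724 100 uM served as control.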

Test [9] concerns the target Cytochrome P450 2C9 (Homo sapiens) (UniProt P11712). As to the kind of experiment: qHTS Assay for Inhibitors and Substrates of Cytochrome P450 2C9 (AID 883). Note: % is set by controls: 0 for no effect and ±100 for the full control effect; nearly all actives have a fitted effect of over 60% in size. A digest of the protocol: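 10nM CYP2C9 + 100uM Luciferin-H (=KM), 25mM KPO4; cpd 10 min 37C; NADPH regen, 60 min 37C; stop/detect with P450 Glo-Buffer 20 min; luminescence. Norm. to 57uM sulphaphenazole as full inhibition.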

Test [10] addresses Cytochrome P450 3A4 (Homo sapiens) (UniProt P08684). Briefly: qHTS Assay for Activators of Cytochrome P450 3A4 (AID 885). Note: nearly all actives have a fitted effect of over 65% in size. A digest of the protocol:
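Quantitative HTS format: compounds preincubated with 20nM human CYP3A4 and Luciferin-PPXE substrate at KM, reaction started by NADPH regeneration, stopped after 60 min, luciferase luminescence read 20 min later.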

The target of test [11] is Cytochrome P450 2D6 (Homo sapiens) (UniProt P10635). As to the kind of experiment: qHTS Assay for Inhibitors and Substrates of Cytochrome P450 2D6 (AID 891).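 Note: luciferin methyl ether substrate demethylated by CYP2D6 with NADPH regeneration; % is set by controls: 0 for no effect and ±100 for the full control effect; nearly all actives have a fitted effect of over 60% in size.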 A digest of the protocol:
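Human CYP2D6 (5 nM) with 30 uM Luciferin-ME EGE (at Km) in 100 mM KPO4, compound preincubated 10 min, then NADPH regeneration system for 60 min at room temperature. Luciferin read by luminescence; normalized to 1.43 uM quinidine.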
(In general: Quantitative high-throughput screening tests each substance at several concentrations.)

The target in test [12] is Cytochrome P450 2C19 (Homo sapiens) (UniProt P33261). As to the kind of experiment: qHTS Assay for Inhibitors and Substrates of Cytochrome P450 2C19 (AID 899). Note: % is set by controls: 0 for no effect and ±100 for the full control effect; nearly all actives have a fitted effect of over 60% in size. A digest of the protocol: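 Luminescent read-out of luciferin formed from Luciferin-H EGE (10uM, equal to KM). Enzyme 5nM in 50mM KPO4; compound added, 10 min at 37C, then NADPH regenerating system for 60 min at 37C. Full inhibition defined by 57uM ketoconazole.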

Test [13] in a line: qHTS Assay for Lipid Storage Modulators (AID 1519; calls by dose curve). Particulars: Drosophila S3 cells, BODIPY lipid droplet/cell ratio, laser cytometry, cells loaded with oleic acid. The gist of the method: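 Cells seeded at 5,000 per well were treated with compounds over a concentration series and loaded with oleic acid (400 uM, as added). Lipid droplet fluorescence (488 nm excitation, 500-530 nm channel) was read by laser-scanning cytometry and normalized to 20 uM Triacsin C.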

In test [14] the target is Ubiquitin carboxyl-terminal hydrolase 1 (Homo sapiens) (UniProt O94782). Briefly: Inhibitors of USP1/UAF1: Pilot qHTS (AID 504865).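 Note: rhodamine fluorescence freed from ubiquitin-rhodamine substrate followed over time; top concentration of the series differs between compounds; % is set by controls: 0 for no effect and ±100 for the full control effect; nearly all actives have a fitted effect of over 35% in size.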 The gist of the method:
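USP1/UAF1 complex at 1 nM preincubated 15 min at room temperature with compound, then Ub-Rho substrate added at 150 nM final. Fluorescence (480/540 nm) read kinetically in 50 mM HEPES pH 7.8, 0.5 mM EDTA, 1 mM TCEP, 0.1 mg/ml BSA, 0.01% Tween-20.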

The target of test [15] is Cytochrome P450 3A4 (Homo sapiens) (UniProt P08684). As to the kind of experiment: qHTS Assay for Inhibitors and Substrates of Cytochrome P450 3A4 (AID 884). Note: % is set by controls: 0 for no effect and ±100 for the full control effect; nearly all actives have a fitted effect of over 50% in size. A digest of the protocol:
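20 nM human CYP3A4 with 25 uM Luciferin-PPXE (at KM) in 200 mM KPO4, preincubated 10 min with compound; NADPH regeneration started a 60 min RT reaction. Luciferin detected by luminescence, normalized to 57 uM ketoconazole as full inhibition.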

In test [16] the target is DNA dC->dU-editing enzyme APOBEC-3G (Homo sapiens) (UniProt Q9HC16). Briefly: qHTS for inhibitors of Vif-A3G interactions: Validation (AID 588379). Note: 0% is about no effect. The gist of the method:
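HeLa cells stably expressing Vif and A3G-eYFP, 700 cells/well, incubated overnight at 37 deg C, then exposed to compound overnight at 37 deg C. Inhibition of Vif-mediated degradation read as increased yellow fluorescence (Ex 488/Em 500-530) by laser-scanning cytometry.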

In test [17] the target is Rap guanine nucleotide exchange factor 3 (Homo sapiens) (UniProt O95398). Briefly: Confirmatory qHTS for agonist of cAMP-regulated guanine nucleotide exchange factor 3 (EPAC1) (AID 1645881).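 Note: EPAC1 catalysed release of BODIPY-GDP from Rap1B seen as fluorescence loss; nearly all actives have a fitted effect of over 75% in size.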
Test [18] addresses Rap guanine nucleotide exchange factor 4 (Homo sapiens) (UniProt Q8WZA2). As to the kind of experiment: Confirmatory qHTS for agonist of cAMP-regulated guanine nucleotide exchange factor 4 (EPAC2) (AID 1645884).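 Note: nucleotide exchange releases bodipy-GDP from Rap1 and this lowers its fluorescence; % is set by controls: 0 for no effect and ±100 for the full control effect; nearly all actives have a fitted effect of over 65% in size.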
Test [19] has the same target. Briefly: Confirmatory qHTS for antagonist of cAMP-regulated guanine nucleotide exchange factor 4 (EPAC2) (AID 1645885). Note: nearly all actives have a fitted effect of over 25% in size.
Test [20] addresses Rap guanine nucleotide exchange factor 3 (Homo sapiens) (UniProt O95398). Briefly: Counterscreen qHTS for antagonist of cAMP-regulated guanine nucleotide exchange factor 3 (EPAC1) (AID 1645888).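 Note: fluorescence loss as bound BODIPY-GDP is released from Rap1B; % of control where 0% means no effect.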 The gist of the method:
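Rap1B–BODIPY-GDP (250 nM) with 50 uM GDP; compounds pin-transferred to 9.74 nM–152 uM final (activator) or from 7.32 nM upwards (inhibitor). Fluorescence Ex/Em 480/540 nm read at 5 and 30 min, then after adding cAMP or buffer, at room temperature.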

Molecules are shown by their SMILES. Values joined by “and” are separate entries in the source; they are usually repeats but may differ in a detail not shown here. Identical values can stand only once. Results filed as inconclusive are left out. Active and inactive are the calls of the source. Unless noted, calls come from the whole dose curve; as a rule, active = well fitted curve in the direction sought with a large enough effect; inconclusive = small, poorly fitted or top-dose-only effect, or another doubt; inactive = no such curve, though single readings can be large; an effect the other way counts as inactive or inconclusive. A value given as a limit tells only on which side of the number the result lay.

Sequence of 3',5'-cyclic-AMP phosphodiesterase 4B (Homo sapiens) (Q07343 whole entry, looked up): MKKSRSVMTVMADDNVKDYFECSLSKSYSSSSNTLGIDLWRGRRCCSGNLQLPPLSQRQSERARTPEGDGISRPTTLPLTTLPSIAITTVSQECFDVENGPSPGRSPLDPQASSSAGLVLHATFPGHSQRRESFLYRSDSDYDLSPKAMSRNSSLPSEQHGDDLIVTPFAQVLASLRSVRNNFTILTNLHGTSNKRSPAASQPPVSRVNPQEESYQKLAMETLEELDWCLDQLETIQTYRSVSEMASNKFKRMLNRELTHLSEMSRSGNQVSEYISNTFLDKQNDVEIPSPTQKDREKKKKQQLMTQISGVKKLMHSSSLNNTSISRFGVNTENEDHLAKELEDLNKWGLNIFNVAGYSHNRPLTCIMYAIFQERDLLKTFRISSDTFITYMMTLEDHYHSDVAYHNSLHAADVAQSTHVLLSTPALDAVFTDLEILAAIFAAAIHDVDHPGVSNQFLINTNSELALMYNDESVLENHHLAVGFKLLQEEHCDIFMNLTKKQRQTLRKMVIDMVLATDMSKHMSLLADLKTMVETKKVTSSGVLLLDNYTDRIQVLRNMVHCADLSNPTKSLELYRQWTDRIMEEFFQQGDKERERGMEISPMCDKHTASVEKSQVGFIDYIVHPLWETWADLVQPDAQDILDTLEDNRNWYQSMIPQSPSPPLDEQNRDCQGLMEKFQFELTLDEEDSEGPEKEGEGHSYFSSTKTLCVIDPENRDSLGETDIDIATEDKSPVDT
Sequence of Glucocorticoid receptor (Homo sapiens) (P04150 whole entry, looked up): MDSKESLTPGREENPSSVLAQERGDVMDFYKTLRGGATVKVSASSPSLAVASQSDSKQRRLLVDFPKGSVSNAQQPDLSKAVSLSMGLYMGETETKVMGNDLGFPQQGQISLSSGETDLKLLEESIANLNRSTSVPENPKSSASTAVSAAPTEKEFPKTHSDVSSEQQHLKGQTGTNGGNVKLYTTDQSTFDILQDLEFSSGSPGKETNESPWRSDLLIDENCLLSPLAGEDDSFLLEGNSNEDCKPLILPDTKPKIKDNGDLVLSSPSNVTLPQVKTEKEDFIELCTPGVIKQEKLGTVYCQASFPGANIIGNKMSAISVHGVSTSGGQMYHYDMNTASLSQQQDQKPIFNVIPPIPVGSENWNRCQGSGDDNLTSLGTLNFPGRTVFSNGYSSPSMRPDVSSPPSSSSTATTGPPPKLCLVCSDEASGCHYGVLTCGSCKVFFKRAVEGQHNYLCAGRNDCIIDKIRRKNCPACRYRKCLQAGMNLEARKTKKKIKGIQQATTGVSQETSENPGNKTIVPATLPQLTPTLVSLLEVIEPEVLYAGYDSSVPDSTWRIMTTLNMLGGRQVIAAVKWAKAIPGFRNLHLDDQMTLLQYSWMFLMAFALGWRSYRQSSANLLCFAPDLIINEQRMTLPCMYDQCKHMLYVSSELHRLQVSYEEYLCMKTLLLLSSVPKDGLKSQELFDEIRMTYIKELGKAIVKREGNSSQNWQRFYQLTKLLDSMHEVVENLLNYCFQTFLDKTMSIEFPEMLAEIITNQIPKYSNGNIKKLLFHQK
Sequence of Cytochrome P450 3A4 (Homo sapiens) (P08684 whole entry, looked up): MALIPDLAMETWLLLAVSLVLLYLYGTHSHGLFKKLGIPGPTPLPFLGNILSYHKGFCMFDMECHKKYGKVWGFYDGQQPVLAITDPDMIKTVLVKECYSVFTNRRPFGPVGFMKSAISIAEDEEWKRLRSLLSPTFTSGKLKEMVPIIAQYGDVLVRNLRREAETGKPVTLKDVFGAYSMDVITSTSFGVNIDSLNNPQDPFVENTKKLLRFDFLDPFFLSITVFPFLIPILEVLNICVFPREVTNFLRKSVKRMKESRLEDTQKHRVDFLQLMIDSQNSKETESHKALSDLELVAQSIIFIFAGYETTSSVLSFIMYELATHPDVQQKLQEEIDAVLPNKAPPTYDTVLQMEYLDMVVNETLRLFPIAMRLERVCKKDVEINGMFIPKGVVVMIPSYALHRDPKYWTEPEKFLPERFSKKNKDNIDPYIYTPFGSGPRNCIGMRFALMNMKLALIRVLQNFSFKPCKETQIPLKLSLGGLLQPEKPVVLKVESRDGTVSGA
Sequence of Cytochrome P450 2D6 (Homo sapiens) (P10635 whole entry, looked up): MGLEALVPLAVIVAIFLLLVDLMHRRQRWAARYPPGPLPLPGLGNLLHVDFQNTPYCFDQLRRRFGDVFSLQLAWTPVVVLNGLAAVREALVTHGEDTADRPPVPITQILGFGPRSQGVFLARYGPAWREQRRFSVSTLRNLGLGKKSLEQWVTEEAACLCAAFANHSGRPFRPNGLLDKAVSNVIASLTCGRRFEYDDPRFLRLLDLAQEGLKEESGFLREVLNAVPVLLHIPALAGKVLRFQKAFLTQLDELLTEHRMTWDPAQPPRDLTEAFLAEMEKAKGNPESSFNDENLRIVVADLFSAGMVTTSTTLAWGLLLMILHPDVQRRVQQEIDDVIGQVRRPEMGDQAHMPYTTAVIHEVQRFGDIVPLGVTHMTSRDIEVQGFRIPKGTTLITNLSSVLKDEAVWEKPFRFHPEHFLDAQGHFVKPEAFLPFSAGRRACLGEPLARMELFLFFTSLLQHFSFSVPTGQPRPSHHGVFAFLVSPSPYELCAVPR
Sequence of Cytochrome P450 2C19 (Homo sapiens) (P33261 whole entry, looked up): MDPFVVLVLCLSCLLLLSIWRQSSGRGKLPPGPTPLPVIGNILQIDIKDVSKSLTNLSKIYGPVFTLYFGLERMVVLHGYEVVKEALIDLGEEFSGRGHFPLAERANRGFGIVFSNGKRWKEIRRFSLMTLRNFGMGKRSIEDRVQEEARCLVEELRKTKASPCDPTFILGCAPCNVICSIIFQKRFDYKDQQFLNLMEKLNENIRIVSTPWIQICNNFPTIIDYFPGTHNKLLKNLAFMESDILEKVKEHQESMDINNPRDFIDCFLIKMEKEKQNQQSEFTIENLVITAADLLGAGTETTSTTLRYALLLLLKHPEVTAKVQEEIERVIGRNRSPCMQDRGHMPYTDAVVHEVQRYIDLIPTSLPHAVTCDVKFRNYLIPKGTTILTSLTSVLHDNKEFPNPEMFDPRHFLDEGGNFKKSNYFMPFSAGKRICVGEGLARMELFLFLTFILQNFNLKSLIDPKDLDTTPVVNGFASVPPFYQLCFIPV
Sequence of Rap guanine nucleotide exchange factor 4 (Homo sapiens) (Q8WZA2 whole entry, looked up): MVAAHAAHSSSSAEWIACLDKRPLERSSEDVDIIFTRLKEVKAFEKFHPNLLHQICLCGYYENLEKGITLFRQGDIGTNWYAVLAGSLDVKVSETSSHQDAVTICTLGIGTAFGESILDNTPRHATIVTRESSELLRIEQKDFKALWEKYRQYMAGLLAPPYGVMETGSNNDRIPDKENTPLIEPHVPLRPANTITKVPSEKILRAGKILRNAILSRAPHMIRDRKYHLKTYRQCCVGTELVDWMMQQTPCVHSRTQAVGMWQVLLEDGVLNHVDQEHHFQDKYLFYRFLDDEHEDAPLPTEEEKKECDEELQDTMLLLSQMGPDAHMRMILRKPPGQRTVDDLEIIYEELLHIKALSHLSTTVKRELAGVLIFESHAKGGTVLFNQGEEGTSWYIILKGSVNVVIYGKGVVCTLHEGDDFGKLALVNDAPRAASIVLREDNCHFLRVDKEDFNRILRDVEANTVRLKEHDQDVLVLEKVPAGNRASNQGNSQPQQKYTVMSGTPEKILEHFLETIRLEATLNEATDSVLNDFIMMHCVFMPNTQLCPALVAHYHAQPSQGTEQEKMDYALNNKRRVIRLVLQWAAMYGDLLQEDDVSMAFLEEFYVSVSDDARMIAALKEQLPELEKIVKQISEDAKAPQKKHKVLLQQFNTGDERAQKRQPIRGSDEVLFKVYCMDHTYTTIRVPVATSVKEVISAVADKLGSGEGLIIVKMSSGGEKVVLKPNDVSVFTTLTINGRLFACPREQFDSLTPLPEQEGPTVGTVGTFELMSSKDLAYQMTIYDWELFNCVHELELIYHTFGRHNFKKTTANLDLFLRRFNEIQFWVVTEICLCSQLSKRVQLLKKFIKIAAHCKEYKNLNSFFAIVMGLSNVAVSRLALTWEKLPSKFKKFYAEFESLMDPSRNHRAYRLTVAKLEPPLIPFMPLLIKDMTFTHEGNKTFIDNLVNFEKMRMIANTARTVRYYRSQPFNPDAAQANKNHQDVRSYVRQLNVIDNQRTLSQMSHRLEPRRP
Sequence of Cytochrome P450 2C9 (Homo sapiens) (P11712 whole entry, looked up): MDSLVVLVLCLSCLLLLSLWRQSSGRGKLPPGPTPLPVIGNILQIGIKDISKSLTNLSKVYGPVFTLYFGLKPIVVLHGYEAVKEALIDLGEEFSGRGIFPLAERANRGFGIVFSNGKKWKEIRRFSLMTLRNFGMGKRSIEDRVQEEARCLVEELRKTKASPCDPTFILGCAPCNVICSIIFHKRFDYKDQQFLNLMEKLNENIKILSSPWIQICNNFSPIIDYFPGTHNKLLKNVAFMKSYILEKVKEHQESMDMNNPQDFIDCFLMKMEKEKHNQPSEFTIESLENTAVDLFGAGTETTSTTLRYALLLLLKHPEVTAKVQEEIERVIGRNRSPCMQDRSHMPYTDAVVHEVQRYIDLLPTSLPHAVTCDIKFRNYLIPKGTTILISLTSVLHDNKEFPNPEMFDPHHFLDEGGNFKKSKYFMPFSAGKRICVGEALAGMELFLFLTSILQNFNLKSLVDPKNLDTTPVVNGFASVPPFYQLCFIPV
Sequence of Cytochrome P450 1A2 (Homo sapiens) (P05177 whole entry, looked up): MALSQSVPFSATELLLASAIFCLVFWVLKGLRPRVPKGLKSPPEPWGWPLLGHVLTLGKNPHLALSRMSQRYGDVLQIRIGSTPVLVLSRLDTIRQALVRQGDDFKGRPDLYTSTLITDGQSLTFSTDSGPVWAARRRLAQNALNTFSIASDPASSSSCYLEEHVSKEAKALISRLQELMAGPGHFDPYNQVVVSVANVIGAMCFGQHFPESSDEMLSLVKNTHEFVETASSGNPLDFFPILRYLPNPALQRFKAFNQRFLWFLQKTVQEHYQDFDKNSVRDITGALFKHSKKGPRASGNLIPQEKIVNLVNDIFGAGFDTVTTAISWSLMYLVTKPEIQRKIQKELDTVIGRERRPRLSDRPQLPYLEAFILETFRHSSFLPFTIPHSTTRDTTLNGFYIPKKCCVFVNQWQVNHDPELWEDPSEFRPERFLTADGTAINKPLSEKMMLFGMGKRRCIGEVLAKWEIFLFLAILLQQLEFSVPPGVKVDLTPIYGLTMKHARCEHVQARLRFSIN

Consider `COc1c2ccoc2nc2c(OC)c(OC[C@H](O)C(C)(C)O)ccc12`, for which the activity change, negative = inhibition in test [1] is 1.86% [at 17.2 µM] (inactive); in test [3] it was 15.7% [at 17.2 µM] (inactive); in test [13] (at 25.7 µM (top of the series)), -1.84% (inactive). The Potency in test [2] is 10 µM (active) and 25.1 µM (active); in test [5] it was > 20.6 µM (inactive) and > 46 µM (inactive); in [6] it was > 20.6 µM (inactive) and > 46 µM (inactive). In test [4], the activity, negative = inhibition is -10.7% [at 17.2 µM] (inactive). Besides, the Potency entry in test [7], in test [8], in [9], in test [10], in [11] and in test [12] was “inactive” each time. In addition, in [14], the Potency result was “inactive”. Also, the max response was -8.76% in test [13] (measured here: cell count channel max response) and -11% in test [13] (measured here: lipid channel max response).

Consider `COc1c(-c2ccc(O)c(O)c2)oc2cc(O)cc(O)c2c1=O`, for which the Potency in test [5] and in test [6] was > 46 µM (inactive) each time. Moreover, the Potency entry in test [8], in test [15], in test [11], in test [12], in [17] and in test [18] was “inactive” throughout. In addition, the Potency entry in [19] was “inactive”. Moreover, the outcome in test [16] and in test [20] was inactive.
